From PubChem BioAssay
aDG glyco act: alpha-DG glycosylation activation; Pro5-aDG cells, alpha-DG glycosylation AlphaScreen (IIH6); 0% Pro5, 100% B10-LARGE cell signal; activation, % at 10 µM; 0.22% of 360,000 active;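 active means activation of at least 8% versus controls, or a plate z-score of at least 8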;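 further: Pro5 are CHO cells carrying HIG-tagged alpha-DG that lacks glycosylation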
Calpain2 inh: inhibitors of pig calpain II; purified calpain II, fluorogenic peptide substrate, 30 min; 0.37% of 220,000 active; inhibition, % at 16 µM;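 active means inhibition above about 50%, limit read from the data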
FAS TE block: inhibitors of human fatty acid synthase thioesterase domain; P49327; recombinant FAS-TE, OMFH fluorogenic substrate, fluorescence endpoint; inhibition, % at 15 µM; 0.67% of 360,000 active;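 active means compounds whose normalised, plate-corrected inhibition of enzyme fluorescence in the single-dose primary screen is 50% or more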
TAG inh: triacylglycerol accumulation inhibition; H9c2 cells, Nile Red lipid (TAG) fluorescence; cells loaded with 200 µM oleic acid; inhibition, % at 12.5 µM; 0.66% of 230,000 active;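 active means pattern-corrected inhibition of lipid staining of at least 50% with the nuclear-stain viability signal not falling by more than 50%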
MIN6 prolif: MIN6 beta-cell proliferation induction. MIN6 cells proliferation, ATPlite luminescence, 48 h; cells starved in 0.2% serum; 100% = growth in 10% serum. AID 2380. proliferation, % at 10 µM. 0.29% of 330,000 active;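 active means compounds whose signal lies at least 3.5 SD above the mean of all wells on their plate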
Cardio protect: modulators protecting cardiomyocytes from myocardial damage | H9c2 cardiomyocytes, H2O2 injury protection, ATPLite, 2 h | protection from H2O2 cell death, % at 20 µM | 0.63% of 360,000 active | AID 588492;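 active means compounds giving at least 50% protection of heart cells from peroxide-induced death in the single-dose screen, raw or plate-pattern-corrected value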
H9c2 TAG conf: confirmation of triacylglycerol accumulation inhibitors; shares compounds with TAG inh; H9c2 lipid accumulation, Nile Red fluorescence; cells loaded with 200 µM oleic acid; inhibition, % at 12.5 µM; 71% of 990 active; AID 651629;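 active means mean inhibition across replicates of 40% or more; inactive means mean inhibition below 40%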
Of the large screens only hits and unclear results are named; the others gave an inactive call (follow-up assays come after a bar, where shown). A selection: hits, their analogues and other compounds. The true share with any hit is near 2.3%.

O=C(CSc1cccc2cccnc12)Nc1ccc(S(=O)(=O)N2CCOCC2)cc1	TAG inh 72.4 | H9c2 TAG conf 56.7
Cc1ccc(NC(=O)c2cc([N+](=O)[O-])ccc2NCc2cccnc2)cc1Cl	TAG inh 67.8 | H9c2 TAG conf 40.5
Cc1cc2c(cc1C)CSC(c1ccccc1O)SC2	TAG inh 54 | H9c2 TAG conf inactive
CCOC(=O)[C@H]1[C@H]2COc3ccc(Br)cc3[C@@H]2N2C(=O)c3cc(Br)ccc3NC(=O)[C@@]12C	TAG inh 62.7 (no result: Calpain2 inh) | H9c2 TAG conf 52.4
COc1ccc(NS(=O)(=O)c2cc(C)ccc2NC(=O)c2cc(C)oc2C)cc1	TAG inh 62 | H9c2 TAG conf 79
CCc1nnc(NC(=O)c2cc3c(s2)CCCCC3)s1	TAG inh 50 (no result: Calpain2 inh) | H9c2 TAG conf inactive
CC(C)(C)NC(=O)C(c1ccc(-c2ccccc2)cc1)N(C[C@H]1CC[C@@H]([C@@H]2CC[C@H](CO)O2)O1)C(=O)c1ccc2ccccc2c1 (some centres undefined)	TAG inh 65.4 (no result: Calpain2 inh, MIN6 prolif) | H9c2 TAG conf 82.3
COc1ccc2c(c1)c(CC(=O)Nc1ccc(C)cc1)c(C)n2C(=O)c1ccc(Cl)cc1	TAG inh 61 | H9c2 TAG conf 50
CN(Cc1ccccc1)C(=O)COC(=O)C12CC3CC(CC(Br)(C3)C1)C2	none (no result: Calpain2 inh)
COc1cccc(CN(C)C[C@H]2OCc3cnnn3CCCC(=O)N([C@H](C)CO)C[C@@H]2C)c1	none (no result: Calpain2 inh, MIN6 prolif)
CCN(C(=O)CSc1nnc(CNc2cccc(OC)c2)n1C1CCCCC1)C1CCS(=O)(=O)C1 (centres undefined)	none (no result: Calpain2 inh)
C[C@H]1CN([C@@H](C)CO)C(=O)Cc2cc(NC(=O)CCC(F)(F)F)ccc2O[C@H]1CN(C)S(=O)(=O)c1ccc(Cl)cc1	TAG inh 64 (no result: Calpain2 inh) | H9c2 TAG conf 69
O=C(c1ccccc1)N1CCN(CC(O)COCC2CC=CCC2)CC1 (centres undefined)	none
Cc1cc(C)c(NC(=O)CSc2nc3ccc(NC(=O)CSc4nnnn4Cc4ccccc4)cc3s2)c(C)c1	TAG inh 56 (no result: Calpain2 inh) | H9c2 TAG conf 42
CCN(Cc1ccccc1)C(=O)c1ccc(N(C)S(=O)(=O)c2ccc(C)cc2)cc1	none (no result: Calpain2 inh)
COC(=O)[C@]1(CC(C)C)N[C@H](c2ccc(-c3cccc(Cl)c3)cc2)[C@@H]2C(=O)N(C)C(=O)[C@@H]21	TAG inh 61 (no result: Calpain2 inh) | H9c2 TAG conf inactive
C[C@]12c3[nH]c4ccc(Cl)cc4c3CCN1C(=O)[C@@H](CC(=O)NCCN1CCOCC1)C[C@@H]2C(=O)N1CCOCC1	none (no result: Calpain2 inh, MIN6 prolif)
Cc1ccc(CN2CCSc3ccc(C(=O)NC4CCN(Cc5ccccc5)CC4)cc32)cc1	none
COC(=O)C1=C(C)N(Cc2ccccc2)C(=NCC(C)C)N[C@H]1c1cccc(F)c1	TAG inh 92 (no result: Calpain2 inh) | H9c2 TAG conf 73
Cc1ccc(C(=O)CC2(O)C(=O)N(CCc3ccccc3)c3ccc(Br)cc32)o1 (centres undefined)	TAG inh 51 | H9c2 TAG conf inactive
Cc1ccc2c(c1)N(CC(=O)NCC1CCCO1)C(=O)C(C(C)C)O2 (centres undefined)	none (no result: Calpain2 inh, TAG inh)
Cc1cc(C)nc(SCC(=O)OCC(=O)N(C)c2c(N)n(Cc3ccccc3)c(=O)[nH]c2=O)n1	none (no result: Calpain2 inh)
CCN1C(=O)[C@H]2[C@@H](c3ccc(-c4ccccc4)c(OC)c3)N[C@@](CC(C)C)(C(=O)OC)[C@H]2C1=O	TAG inh 57 (no result: Calpain2 inh) | H9c2 TAG conf 40
COc1ccc(Br)c(C(=O)Nc2cccc(S(=O)(=O)N3CCOCC3)c2)c1	none (no result: Calpain2 inh)
COCCCn1c(SCC(=O)c2ccccc2)nc2ccccc2c1=O	none
CCCCN1C=C(C(=O)OC)C(c2ccccc2C(F)(F)F)C(C(=O)OC)=C1	TAG inh 54 | H9c2 TAG conf inactive
O=C(O)c1ccc(S(=O)(=O)N2CCCCCCC2)cc1	none (no result: Calpain2 inh, MIN6 prolif)
N#Cc1cccc(S(=O)(=O)NNC(=O)C23CC4CC(CC(C4)C2)C3)c1	none (no result: Calpain2 inh)
Cc1ccc(COC(=O)c2cccc(S(=O)(=O)N3CCCCCC3)c2)cc1	none (no result: Calpain2 inh)
CCOC(=O)[C@@H]1[C@H]2COc3ccc(Br)cc3[C@@H]2N2C(=O)N(c3ccc(C(F)(F)F)cc3)C(=O)[C@@]12C	TAG inh 52.4 (no result: Calpain2 inh) | H9c2 TAG conf 68.6
O=C1NC(Cc2ccc(O)cc2)c2nc3ccccc3c(=O)n2-c2ncccc21 (centres undefined)	none (no result: Calpain2 inh, MIN6 prolif)
CCCCOc1ccccc1C1CC(=O)NC2=C1C(=O)CCC2 (centres undefined)	TAG inh 71 | H9c2 TAG conf 66
CCOC(=O)c1[nH]c(C)c(C(=O)OC(C)C(=O)Nc2ncc(Cl)cc2Cl)c1C (centres undefined)	TAG inh 57 | H9c2 TAG conf inactive
Cc1ccc(-n2c(=O)[nH]c3cc(C(=O)NC4CCN(Cc5ccccc5)CC4)ccc3c2=O)cc1	TAG inh 75 | H9c2 TAG conf inactive
Cc1noc(C)c1NC(=O)N(C)C[C@H]1Oc2ccc(NC(=O)CCN3CCOCC3)cc2C(=O)N([C@H](C)CO)C[C@@H]1C	none (no result: Calpain2 inh)
CCCCCC(=C/c1ccccc1)/C=N/Nc1ccc(S(=O)(=O)N2CCOCC2)cc1[N+](=O)[O-]	TAG inh 83 (no result: Calpain2 inh, MIN6 prolif) | H9c2 TAG conf 81
CC(/C=N/NC(=O)c1n[nH]c2c1CCC2)=C\c1ccccc1	TAG inh 72 | H9c2 TAG conf inactive
COc1cc(-c2nc3c(c(C)nn3-c3ccccc3)c3cc(OC)c(OC)cc23)ccc1O	TAG inh 62 | H9c2 TAG conf 58
CN(C)CCOC1(Cc2ccc(F)cc2)CCC(C(C)(C)C)CC1 (centres undefined)	none (no result: Calpain2 inh, MIN6 prolif)
CC(C)(C)OC(=O)N(CCc1ccccc1)Cc1ccc(OCc2cccc(NC(=O)/C=C/c3ccccc3)c2)cc1	TAG inh 51 (no result: Calpain2 inh, MIN6 prolif) | H9c2 TAG conf 65
CN(C)CCNC(=O)c1cccc2ccc(-c3ccc(-c4ccccc4)cc3)nc12	TAG inh 60 (no result: Calpain2 inh, MIN6 prolif) | H9c2 TAG conf 66
CC(=O)Nc1cccc(-c2ccnc3c2CC(C)(C(=O)NCc2ccc(N(C)C)cc2)O3)c1 (centres undefined)	TAG inh 57 (no result: Calpain2 inh, MIN6 prolif) | H9c2 TAG conf 54
CCN1CCN(Cc2ccc(NC(=O)c3cc(NC(=O)c4cncc(-c5cccs5)c4)cc(OC)c3)cc2C(F)(F)F)CC1	TAG inh 57.1 (no result: Calpain2 inh) | H9c2 TAG conf 43.6
O=C(Nc1ccc2c(c1)OCCO2)c1cc2sccc2n1Cc1ccccc1	TAG inh 60 | H9c2 TAG conf inactive
Cc1ccc2c(=O)n3c(nc2c1)C(Cc1ccc(O)cc1)NC(=O)c1cc2ccccc2cc1-3 (centres undefined)	TAG inh 53 (no result: Calpain2 inh, MIN6 prolif) | H9c2 TAG conf 67
COc1ccc(Cl)cc1S(=O)(=O)Nc1ncn[nH]1	none (no result: Calpain2 inh, TAG inh)
CC1(C(=O)NS(=O)(=O)C2CC2)CCCN(C(=O)c2ccc(F)c(Cl)c2)C1 (centres undefined)	none (no result: Calpain2 inh, MIN6 prolif)
Cc1csc(-c2nc3ccccc3n2C(C)c2nc3ccccc3[nH]2)c1 (centres undefined)	none (no result: Calpain2 inh, FAS TE block, TAG inh, MIN6 prolif, Cardio protect)
O=C(Nc1cc(=O)[nH]c(=O)[nH]1)c1cc(Cl)ccc1Cl	none (no result: Calpain2 inh, TAG inh)
